Assay results published in ChEMBL document CHEMBL2218924, “A broad activity screen in support of a chemogenomic map for kinase signalling research and drug discovery” (Biochem J, 2013).

What was measured:
[1] = molecular target: T1, Serine/threonine-protein kinase TBK1 (Homo sapiens) (UniProt Q9UHD2); conditions: at 10 µM
T1 sequence (whole entry): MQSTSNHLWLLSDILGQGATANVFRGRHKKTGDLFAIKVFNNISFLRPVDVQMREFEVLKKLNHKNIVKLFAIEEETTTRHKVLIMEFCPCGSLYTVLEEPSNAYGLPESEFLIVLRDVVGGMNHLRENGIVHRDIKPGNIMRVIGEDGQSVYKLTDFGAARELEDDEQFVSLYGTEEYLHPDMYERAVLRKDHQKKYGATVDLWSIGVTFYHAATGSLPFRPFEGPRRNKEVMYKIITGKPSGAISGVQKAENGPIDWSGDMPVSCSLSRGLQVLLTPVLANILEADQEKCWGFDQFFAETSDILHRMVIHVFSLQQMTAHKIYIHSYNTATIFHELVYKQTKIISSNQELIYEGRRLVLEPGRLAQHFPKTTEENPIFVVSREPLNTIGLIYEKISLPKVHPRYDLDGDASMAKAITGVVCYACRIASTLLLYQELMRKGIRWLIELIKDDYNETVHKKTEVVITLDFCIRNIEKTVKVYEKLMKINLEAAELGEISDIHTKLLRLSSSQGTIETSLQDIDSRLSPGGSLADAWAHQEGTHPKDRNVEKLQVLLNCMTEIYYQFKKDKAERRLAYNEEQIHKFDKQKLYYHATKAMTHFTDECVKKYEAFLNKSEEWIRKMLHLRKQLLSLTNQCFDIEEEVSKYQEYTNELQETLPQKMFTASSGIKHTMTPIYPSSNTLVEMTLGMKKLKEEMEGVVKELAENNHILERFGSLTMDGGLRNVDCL

[2] = molecular target: T2, TGF-beta receptor type-1 (Homo sapiens) (UniProt P36897); conditions: at 1 µM
T2 sequence (whole entry): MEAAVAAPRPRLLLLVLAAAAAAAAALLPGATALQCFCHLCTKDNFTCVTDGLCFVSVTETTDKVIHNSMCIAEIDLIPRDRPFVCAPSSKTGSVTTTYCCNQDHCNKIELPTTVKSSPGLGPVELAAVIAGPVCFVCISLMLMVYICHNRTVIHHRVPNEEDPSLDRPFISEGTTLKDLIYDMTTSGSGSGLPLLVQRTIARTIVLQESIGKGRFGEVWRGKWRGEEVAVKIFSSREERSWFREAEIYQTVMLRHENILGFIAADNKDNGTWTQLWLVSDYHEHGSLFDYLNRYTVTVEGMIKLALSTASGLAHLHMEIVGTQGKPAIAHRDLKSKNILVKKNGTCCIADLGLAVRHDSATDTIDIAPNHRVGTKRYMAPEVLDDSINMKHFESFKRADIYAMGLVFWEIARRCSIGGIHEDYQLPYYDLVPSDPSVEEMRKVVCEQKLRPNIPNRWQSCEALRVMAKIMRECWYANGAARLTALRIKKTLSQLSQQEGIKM

[3] = molecular target: T2, TGF-beta receptor type-1 (Homo sapiens); conditions: at 10 µM
[4] = molecular target: Insulin-like growth factor 1 receptor (Homo sapiens) (UniProt P08069); conditions: at 1 µM
[5] = molecular target: Insulin-like growth factor 1 receptor (Homo sapiens) (UniProt P08069); conditions: at 10 µM
[6] = molecular target: T3, Inhibitor of nuclear factor kappa-B kinase subunit alpha (Homo sapiens) (UniProt O15111); conditions: at 1 µM
T3 sequence (whole entry): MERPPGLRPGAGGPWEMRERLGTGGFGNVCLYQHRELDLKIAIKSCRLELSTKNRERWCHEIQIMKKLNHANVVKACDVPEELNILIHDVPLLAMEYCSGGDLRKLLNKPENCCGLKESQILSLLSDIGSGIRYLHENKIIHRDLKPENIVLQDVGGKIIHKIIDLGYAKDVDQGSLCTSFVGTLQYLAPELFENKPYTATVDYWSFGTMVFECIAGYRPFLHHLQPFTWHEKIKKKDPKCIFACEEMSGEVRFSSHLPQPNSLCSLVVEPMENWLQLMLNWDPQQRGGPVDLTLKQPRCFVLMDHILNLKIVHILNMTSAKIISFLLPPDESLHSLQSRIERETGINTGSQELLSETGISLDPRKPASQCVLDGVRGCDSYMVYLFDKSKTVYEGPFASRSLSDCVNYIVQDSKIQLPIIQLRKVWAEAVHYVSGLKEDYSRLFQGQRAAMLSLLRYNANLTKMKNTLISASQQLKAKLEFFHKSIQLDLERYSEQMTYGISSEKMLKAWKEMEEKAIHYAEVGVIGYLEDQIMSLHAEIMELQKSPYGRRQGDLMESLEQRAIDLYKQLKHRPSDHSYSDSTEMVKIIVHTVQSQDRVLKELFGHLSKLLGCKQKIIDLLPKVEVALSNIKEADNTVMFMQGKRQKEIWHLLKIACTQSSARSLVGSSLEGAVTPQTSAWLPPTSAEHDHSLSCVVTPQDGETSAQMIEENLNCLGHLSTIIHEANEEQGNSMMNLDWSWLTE

[7] = molecular target: T3, Inhibitor of nuclear factor kappa-B kinase subunit alpha (Homo sapiens); conditions: at 10 µM
[8] = molecular target: T4, Inhibitor of nuclear factor kappa-B kinase subunit beta (Homo sapiens) (UniProt O14920); conditions: at 1 µM
T4 sequence (whole entry): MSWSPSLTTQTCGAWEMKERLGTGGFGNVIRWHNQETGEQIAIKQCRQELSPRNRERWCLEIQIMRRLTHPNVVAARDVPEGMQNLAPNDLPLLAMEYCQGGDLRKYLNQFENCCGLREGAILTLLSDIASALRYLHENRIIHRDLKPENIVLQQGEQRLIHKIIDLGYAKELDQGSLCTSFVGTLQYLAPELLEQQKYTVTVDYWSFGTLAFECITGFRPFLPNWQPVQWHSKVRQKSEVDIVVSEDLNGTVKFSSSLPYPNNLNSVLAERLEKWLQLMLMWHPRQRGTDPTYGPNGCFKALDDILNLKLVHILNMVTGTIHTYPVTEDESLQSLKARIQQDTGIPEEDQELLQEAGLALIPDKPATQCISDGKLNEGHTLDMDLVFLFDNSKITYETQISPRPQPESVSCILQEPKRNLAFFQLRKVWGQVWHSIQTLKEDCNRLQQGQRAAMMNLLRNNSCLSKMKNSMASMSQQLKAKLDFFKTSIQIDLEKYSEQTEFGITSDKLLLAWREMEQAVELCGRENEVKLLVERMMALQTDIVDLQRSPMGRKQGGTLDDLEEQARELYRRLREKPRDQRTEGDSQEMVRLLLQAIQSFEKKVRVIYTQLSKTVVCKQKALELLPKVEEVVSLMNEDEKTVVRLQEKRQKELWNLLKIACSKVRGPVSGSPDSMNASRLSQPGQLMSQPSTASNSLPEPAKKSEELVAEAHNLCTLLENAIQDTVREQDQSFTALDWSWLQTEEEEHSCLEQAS

[9] = molecular target: T4, Inhibitor of nuclear factor kappa-B kinase subunit beta (Homo sapiens); conditions: at 10 µM
[10] = molecular target: Insulin receptor (Homo sapiens) (UniProt P06213); conditions: at 1 µM
[11] = molecular target: Insulin receptor (Homo sapiens) (UniProt P06213); conditions: at 10 µM
[12] = molecular target: Insulin receptor (Homo sapiens) (UniProt P06213); conditions: at 1 µM; remark: listed apart in the source
[13] = molecular target: Insulin receptor (Homo sapiens) (UniProt P06213); conditions: at 10 µM; remark: listed apart in the source
[14] = molecular target: Interleukin-1 receptor-associated kinase 1 (Homo sapiens) (UniProt P51617); conditions: at 1 µM
[15] = molecular target: Interleukin-1 receptor-associated kinase 1 (Homo sapiens) (UniProt P51617); conditions: at 10 µM
[16] = molecular target: T5, Interleukin-1 receptor-associated kinase 4 (Homo sapiens) (UniProt Q9NWZ3); conditions: at 1 µM
T5 sequence (whole entry): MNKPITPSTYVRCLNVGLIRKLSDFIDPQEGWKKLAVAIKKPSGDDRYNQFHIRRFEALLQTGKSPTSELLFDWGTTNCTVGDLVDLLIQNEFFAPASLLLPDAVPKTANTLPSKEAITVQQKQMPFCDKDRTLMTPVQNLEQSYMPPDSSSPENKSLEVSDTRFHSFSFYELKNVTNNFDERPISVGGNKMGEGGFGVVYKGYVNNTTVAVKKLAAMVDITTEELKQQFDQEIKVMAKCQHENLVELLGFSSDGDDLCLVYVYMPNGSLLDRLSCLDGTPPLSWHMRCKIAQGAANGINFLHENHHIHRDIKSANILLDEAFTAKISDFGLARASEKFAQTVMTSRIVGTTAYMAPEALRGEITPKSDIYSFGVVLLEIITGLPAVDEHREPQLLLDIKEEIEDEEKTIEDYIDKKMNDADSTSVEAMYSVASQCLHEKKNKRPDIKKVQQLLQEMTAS

[17] = molecular target: T5, Interleukin-1 receptor-associated kinase 4 (Homo sapiens); conditions: at 10 µM
[18] = molecular target: Insulin receptor-related protein (Homo sapiens) (UniProt P14616); conditions: at 1 µM
[19] = molecular target: Insulin receptor-related protein (Homo sapiens) (UniProt P14616); conditions: at 10 µM
[20] = molecular target: T6, Tyrosine-protein kinase ITK/TSK (Homo sapiens) (UniProt Q08881); conditions: at 1 µM
T6 sequence (whole entry): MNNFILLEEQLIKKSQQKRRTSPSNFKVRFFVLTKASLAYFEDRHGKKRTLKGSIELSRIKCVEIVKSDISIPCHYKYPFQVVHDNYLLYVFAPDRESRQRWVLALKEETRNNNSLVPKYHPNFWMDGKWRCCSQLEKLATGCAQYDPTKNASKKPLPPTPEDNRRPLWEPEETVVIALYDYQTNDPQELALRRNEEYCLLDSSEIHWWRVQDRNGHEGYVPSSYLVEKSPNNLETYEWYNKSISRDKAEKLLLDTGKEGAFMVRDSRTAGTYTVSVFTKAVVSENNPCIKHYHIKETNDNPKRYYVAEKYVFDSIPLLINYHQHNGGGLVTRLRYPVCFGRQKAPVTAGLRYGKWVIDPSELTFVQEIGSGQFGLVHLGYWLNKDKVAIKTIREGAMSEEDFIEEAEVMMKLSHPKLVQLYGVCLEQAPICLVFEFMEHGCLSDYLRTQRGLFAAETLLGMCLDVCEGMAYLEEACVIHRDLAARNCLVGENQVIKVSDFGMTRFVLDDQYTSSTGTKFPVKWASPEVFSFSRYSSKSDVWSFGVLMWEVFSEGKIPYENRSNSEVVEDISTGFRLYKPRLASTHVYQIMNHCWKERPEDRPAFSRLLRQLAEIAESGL

Insulin receptor (Homo sapiens), sequence (P06213 28-758 limits assumed): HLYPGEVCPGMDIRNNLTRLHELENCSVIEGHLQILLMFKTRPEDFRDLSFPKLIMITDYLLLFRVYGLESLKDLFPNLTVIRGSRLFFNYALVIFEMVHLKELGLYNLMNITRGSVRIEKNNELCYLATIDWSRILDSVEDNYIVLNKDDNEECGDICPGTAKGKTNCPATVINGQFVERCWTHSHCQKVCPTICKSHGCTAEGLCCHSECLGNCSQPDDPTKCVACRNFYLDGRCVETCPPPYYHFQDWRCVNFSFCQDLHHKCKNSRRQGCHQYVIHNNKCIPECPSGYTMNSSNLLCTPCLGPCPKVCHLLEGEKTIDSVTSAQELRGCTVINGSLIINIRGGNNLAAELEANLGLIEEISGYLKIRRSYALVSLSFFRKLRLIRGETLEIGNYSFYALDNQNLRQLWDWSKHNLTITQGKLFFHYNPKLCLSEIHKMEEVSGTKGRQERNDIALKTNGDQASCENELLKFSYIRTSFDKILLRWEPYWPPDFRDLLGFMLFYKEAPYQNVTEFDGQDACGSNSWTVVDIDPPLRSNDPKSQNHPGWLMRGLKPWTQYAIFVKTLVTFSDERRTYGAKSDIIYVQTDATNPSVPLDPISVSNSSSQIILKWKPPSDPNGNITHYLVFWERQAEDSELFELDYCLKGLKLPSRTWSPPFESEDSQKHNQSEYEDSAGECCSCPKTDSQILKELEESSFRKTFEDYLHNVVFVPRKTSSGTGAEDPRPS
Insulin receptor (Homo sapiens), sequence (P06213 763-1382 limits assumed): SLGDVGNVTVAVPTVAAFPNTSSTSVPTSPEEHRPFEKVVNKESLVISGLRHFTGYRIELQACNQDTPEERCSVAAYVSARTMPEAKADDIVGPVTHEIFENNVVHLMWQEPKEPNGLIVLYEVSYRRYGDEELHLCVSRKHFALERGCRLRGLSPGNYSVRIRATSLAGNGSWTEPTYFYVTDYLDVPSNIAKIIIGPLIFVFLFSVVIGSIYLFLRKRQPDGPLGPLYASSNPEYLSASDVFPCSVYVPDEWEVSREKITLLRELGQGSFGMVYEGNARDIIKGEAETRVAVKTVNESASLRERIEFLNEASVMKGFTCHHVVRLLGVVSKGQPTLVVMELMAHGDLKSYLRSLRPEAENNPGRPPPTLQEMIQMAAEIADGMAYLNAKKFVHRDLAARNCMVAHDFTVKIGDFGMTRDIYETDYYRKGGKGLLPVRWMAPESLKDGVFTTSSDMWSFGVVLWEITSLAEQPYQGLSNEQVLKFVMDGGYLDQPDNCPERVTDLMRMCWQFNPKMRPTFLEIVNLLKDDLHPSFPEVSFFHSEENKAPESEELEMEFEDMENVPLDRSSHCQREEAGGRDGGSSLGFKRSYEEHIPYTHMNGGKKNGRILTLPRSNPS
Interleukin-1 receptor-associated kinase 1 (Homo sapiens), sequence (P51617 whole entry, looked up): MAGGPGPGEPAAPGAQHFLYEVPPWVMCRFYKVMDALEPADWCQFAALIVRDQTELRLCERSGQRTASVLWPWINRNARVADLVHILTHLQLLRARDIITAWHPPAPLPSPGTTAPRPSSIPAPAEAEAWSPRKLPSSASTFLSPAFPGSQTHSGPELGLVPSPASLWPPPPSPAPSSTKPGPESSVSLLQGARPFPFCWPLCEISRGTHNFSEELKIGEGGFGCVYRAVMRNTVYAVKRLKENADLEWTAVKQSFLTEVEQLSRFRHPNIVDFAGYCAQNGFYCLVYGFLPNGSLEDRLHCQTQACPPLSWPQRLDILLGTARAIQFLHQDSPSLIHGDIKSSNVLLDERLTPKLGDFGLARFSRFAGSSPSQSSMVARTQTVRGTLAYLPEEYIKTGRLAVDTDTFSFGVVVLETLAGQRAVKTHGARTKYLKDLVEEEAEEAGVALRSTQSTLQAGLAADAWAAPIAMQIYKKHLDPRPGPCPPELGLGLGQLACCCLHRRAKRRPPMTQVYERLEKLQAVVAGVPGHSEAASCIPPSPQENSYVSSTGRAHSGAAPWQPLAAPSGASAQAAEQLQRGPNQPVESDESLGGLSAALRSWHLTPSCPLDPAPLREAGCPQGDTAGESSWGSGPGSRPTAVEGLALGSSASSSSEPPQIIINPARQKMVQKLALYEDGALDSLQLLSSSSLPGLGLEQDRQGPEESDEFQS
Insulin-like growth factor 1 receptor (Homo sapiens), sequence (P08069 31-736 limits assumed): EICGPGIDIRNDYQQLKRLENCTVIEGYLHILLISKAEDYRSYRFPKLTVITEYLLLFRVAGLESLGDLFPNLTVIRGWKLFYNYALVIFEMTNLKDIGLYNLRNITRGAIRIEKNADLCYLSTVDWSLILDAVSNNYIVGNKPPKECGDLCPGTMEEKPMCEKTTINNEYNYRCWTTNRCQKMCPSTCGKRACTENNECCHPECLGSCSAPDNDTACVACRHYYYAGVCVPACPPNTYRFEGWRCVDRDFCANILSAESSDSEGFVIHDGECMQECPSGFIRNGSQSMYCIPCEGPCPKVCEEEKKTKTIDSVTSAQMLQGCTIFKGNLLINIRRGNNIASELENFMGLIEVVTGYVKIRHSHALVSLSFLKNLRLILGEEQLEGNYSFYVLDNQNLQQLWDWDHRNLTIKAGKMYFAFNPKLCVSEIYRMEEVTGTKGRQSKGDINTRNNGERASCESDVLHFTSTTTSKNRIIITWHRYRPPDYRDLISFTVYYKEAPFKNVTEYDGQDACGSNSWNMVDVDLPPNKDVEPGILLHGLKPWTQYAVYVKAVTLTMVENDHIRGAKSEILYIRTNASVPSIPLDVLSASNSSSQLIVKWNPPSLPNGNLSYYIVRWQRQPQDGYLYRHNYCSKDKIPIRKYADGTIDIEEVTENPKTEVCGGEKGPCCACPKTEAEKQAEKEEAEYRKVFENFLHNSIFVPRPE
Insulin-like growth factor 1 receptor (Homo sapiens), sequence (P08069 741-1367 limits assumed): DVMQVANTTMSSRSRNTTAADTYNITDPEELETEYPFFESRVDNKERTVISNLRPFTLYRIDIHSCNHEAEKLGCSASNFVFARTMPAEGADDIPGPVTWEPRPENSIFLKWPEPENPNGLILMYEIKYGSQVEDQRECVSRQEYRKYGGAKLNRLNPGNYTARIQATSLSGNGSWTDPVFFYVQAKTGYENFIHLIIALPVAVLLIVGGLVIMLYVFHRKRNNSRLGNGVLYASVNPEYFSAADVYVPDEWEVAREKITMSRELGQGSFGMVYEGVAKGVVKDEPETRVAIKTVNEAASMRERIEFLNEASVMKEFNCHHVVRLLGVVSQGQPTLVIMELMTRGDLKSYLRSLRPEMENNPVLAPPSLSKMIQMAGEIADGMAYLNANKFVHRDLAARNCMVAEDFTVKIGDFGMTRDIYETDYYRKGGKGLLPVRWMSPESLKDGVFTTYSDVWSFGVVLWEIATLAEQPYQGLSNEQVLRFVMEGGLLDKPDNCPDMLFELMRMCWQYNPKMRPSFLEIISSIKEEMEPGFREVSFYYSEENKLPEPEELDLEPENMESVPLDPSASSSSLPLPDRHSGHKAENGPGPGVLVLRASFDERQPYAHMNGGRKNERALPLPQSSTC
Insulin receptor-related protein (Homo sapiens), sequence (P14616 27-742 limits assumed): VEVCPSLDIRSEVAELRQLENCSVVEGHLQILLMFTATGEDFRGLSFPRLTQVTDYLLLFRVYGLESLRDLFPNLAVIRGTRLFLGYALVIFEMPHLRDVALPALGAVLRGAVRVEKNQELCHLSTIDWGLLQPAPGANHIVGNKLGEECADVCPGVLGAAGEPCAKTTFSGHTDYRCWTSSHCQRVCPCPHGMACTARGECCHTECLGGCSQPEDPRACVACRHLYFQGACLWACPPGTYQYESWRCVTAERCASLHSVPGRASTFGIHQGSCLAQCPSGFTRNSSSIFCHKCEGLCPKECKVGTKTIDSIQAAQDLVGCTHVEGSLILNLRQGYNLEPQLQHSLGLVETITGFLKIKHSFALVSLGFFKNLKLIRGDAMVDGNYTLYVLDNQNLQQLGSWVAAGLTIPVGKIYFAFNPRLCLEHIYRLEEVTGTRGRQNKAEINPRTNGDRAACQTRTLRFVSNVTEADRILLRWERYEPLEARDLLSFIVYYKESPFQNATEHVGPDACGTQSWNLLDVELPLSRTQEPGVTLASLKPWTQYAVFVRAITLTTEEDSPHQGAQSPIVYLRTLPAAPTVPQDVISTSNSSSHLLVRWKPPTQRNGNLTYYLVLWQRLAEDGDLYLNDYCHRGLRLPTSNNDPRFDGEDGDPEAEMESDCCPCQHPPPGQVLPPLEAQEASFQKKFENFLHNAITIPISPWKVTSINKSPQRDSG
Insulin receptor-related protein (Homo sapiens), sequence (P14616 747-1297 limits assumed): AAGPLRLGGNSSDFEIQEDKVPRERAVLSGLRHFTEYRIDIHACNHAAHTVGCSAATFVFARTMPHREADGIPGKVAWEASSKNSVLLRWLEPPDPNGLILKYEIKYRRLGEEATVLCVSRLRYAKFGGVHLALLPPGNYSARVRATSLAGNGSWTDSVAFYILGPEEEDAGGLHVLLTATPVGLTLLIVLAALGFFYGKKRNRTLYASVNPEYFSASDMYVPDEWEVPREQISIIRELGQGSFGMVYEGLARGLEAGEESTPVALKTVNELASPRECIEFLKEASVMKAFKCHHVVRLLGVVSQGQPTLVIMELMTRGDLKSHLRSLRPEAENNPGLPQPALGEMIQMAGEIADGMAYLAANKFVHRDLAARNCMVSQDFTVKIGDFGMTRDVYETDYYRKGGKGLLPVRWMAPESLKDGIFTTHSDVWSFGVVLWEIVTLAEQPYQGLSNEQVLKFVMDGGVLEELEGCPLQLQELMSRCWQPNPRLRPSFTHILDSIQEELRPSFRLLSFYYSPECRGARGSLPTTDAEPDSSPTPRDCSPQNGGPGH

Row | Structure (SMILES) | residual activity [1] [%] | residual activity [2] [%] | residual activity [3] [%] | residual activity [4] [%] | residual activity [5] [%] | residual activity [6] [%] | residual activity [7] [%] | residual activity [8] [%] | residual activity [9] [%] | residual activity [10] [%] | residual activity [11] [%] | residual activity [12] [%] | residual activity [13] [%] | residual activity [14] [%] | residual activity [15] [%] | residual activity [16] [%] | residual activity [17] [%] | residual activity [18] [%] | residual activity [19] [%] | residual activity [20] [%]
1 | Cn1nc2c3c(cccc31)C(=O)c1ccccc1-2 | 55 | 85 | 76 | 89 | 99 | 110 | 82 | 100 | 87 | 94 | 74 | 81 | 63 | 90 | 87 | 76 | 47 | 103 | 89 | 100
2 | O=c1cc(-c2cccc3c2Sc2ccccc2S3)oc(N2CCOCC2)c1 | 80 | 114 | 88 | 105 | 101 | 98 | 93 | 106 | 103 | 105 | 136 | 98 | 99 | 102 |  | 100 | 98 | 119 | 96 | 105
3 | COc1cc2ncc(-c3ccccc3)nc2cc1OC | 76 |  |  |  |  |  |  | 95 | 95 |  |  |  |  |  |  |  |  | 137 | 80 | 
4 | COc1ccc(OC)c2c(=S)c3ccccc3[nH]c12 | 67 | 101 | 81 | 98 | 101 | 99 | 102 | 95 | 95 | 99 | 103 | 101 | 89 | 101 | 102 | 86 | 68 | 106 | 103 | 98
5 | Cc1cc2ncc(-c3ccccc3)nc2cc1C | 73 | 100 | 91 | 99 | 101 | 105 | 109 | 101 | 99 |  |  |  |  | 99 | 94 |  |  | 124 | 71 | 93
6 | Cc1cncc2cccc(S(=O)(=O)N3CCCN(C(=O)CN)C[C@H]3C)c12 | 55 | 78 | 86 |  |  | 93 |  |  |  |  | 70 | 97 | 76 | 82 | 67 |  |  |  |  | 
7 | c1ccc(-c2n[nH]c3c2oc2ccccc23)cc1 | 55 | 82 | 88 |  |  | 97 | 88 |  |  |  |  |  |  | 96 | 98 | 91 | 68 | 141 | 73 | 98
8 | N#Cc1cnc2cnc(NCc3cccnc3)cc2c1Nc1ccc(F)c(Cl)c1 | 2 | 126 | 123 |  |  | 74 | 58 | 84 | 74 | 136 | 123 | 72 | 52 | 93 | 103 | 64 | 43 | 90 | 89 | 72
9 | Oc1ccc(-c2nc(-c3ccc(F)cc3)c(-c3ccncc3)[nH]2)cc1 | 85 | 100 | 40 | 122 | 123 | 90 | 59 | 120 | 91 | 136 | 126 | 97 | 90 | 104 | 79 |  | 88 |  | 98 | 108
